PABP1 MLLE inh: blocks PAM2 peptide binding to the PABP1 MLLE domain; P11940; actives 0.36% (n = 360,000); AID 588489; inhibition, % at 20 µM; GST-MLLE / FITC-PAM2 fluorescence polarization; in the data active means inhibition above about 35%, passing the limit was not always enough
EBV gp42 block: blocks Epstein-Barr virus glycoprotein 42 binding; Q1HVG2; Fluorescence polarization binding assay, mP read-out; inhibition, % (tested at 21.74 µM); actives 0.42% (n = 220,000); AID 1085; in the data active means inhibition above about 50%
Target sequence (Q1HVG2 whole entry, looked up): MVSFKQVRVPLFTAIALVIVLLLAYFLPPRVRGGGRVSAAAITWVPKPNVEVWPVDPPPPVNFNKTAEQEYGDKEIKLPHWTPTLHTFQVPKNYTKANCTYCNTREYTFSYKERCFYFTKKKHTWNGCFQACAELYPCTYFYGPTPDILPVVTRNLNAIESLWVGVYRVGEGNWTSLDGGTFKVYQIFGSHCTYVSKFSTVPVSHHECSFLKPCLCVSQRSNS
PABP FP inh: blocks human PABP binding to poly(A) RNA. calls only at 35 µM. fluorescence polarization. P11940. actives 1% (n = 290,000);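 further: calls also rest on retests at 20 µM and on dose response follow-up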
MEX-5 binding: C. elegans MEX-5 TCR-2 RNA binding activity; Q9XUB2; MEX-5/FITC-TCR2 RNA binding, fluorescence polarization; active compounds read low; activity score (negative = inhibition of binding), % at 10 µM; actives 0.38% (n = 300,000);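 active means inhibition past about -25% in most replicates, and total fluorescence under double the plate's negative control median, limit read from the data; inconclusive means replicates evenly split on the limit, or fluorescence at least double controls; inactive means too little inhibition in most replicates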
eIF4H FP inh: inhibitors of RNA binding by human eIF4H. Q15056. eIF4H fluorescence polarization binding assay. inhibition, % at 35 µM. actives 0.94% (n = 290,000). AID 2012;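 further: calls also rest on retests at 20 µM and on dose response follow-up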
Of the large screens only hits and unclear results are named; the others gave an inactive call. This is a sample that favours compounds with a hit; in the whole collection about 1.8% have one here. Unless noted, how the calls were made is not given here.

COCC(C)n1c(SCC(=O)Nc2sccc2C(N)=O)nc2ccccc2c1=O (stereo not drawn)	none (no result: EBV gp42 block, PABP FP inh, MEX-5 binding, eIF4H FP inh)
CN(C)C(CNC(=O)c1cccc(S(=O)(=O)N2CCN(c3ccc(F)cc3)CC2)c1)c1ccccc1 (stereo not drawn)	none (no result: EBV gp42 block, PABP FP inh, MEX-5 binding, eIF4H FP inh)
Cc1cc(C)n2nc(SCC(=O)NC3(C#N)CCCCC3)nc2n1	none (no result: EBV gp42 block, PABP FP inh, MEX-5 binding, eIF4H FP inh)
O=C(NCCc1ccccc1)c1cc(S(=O)(=O)N2CCCCC2)c[nH]1	none (no result: EBV gp42 block, PABP FP inh, MEX-5 binding, eIF4H FP inh)
CCCc1cc(-n2ccnc2)n2c(nc3ccccc32)c1C#N	eIF4H FP inh 125
Cc1ccccc1SCC(=O)NC1CCOC1=O (stereo not drawn)	PABP1 MLLE inh 40.0
O=C(O)C1Nc2c(O)cc(Cl)c([N+](=O)[O-])c2C2C=CCC12 (stereo not drawn)	EBV gp42 block 87.5, PABP FP inh active, MEX-5 binding -60.4, eIF4H FP inh inconclusive
O=C(O)c1cc(-c2ccco2)nc2ccccc12	PABP1 MLLE inh 53.5, PABP FP inh active, eIF4H FP inh 82.2
CS(=O)(=O)c1ccc(C(=O)Nc2ccc(N3CCCC3)cc2)c(Cl)c1	PABP FP inh active, eIF4H FP inh 82
Cn1c(=O)c2[nH]c(N=NNc3ccccc3F)nc2n(C)c1=O	MEX-5 binding -34
CCOC(=O)C1(CCCc2ccccc2)CCN(C(=O)c2n[nH]c(CC)c2C)CC1	none (no result: EBV gp42 block, PABP FP inh, MEX-5 binding, eIF4H FP inh)
Cc1cc(C)c2c(N)c(C(=O)Nc3ccc(C)c(C)c3)sc2n1	none (no result: EBV gp42 block)
NC(=O)c1c(NC(=O)CSc2nnc(-c3ccco3)n2-c2ccccc2)sc2c1CCC2	EBV gp42 block 67, PABP FP inh active, eIF4H FP inh 87
O=C(CCN1C(=O)/C(=C\C=C\c2ccccc2)SC1=S)Nc1cccc(C(=O)O)c1	PABP FP inh active, eIF4H FP inh 88 (no result: EBV gp42 block)
O=S(=O)(c1cccs1)N1CN(Cc2cccs2)c2nc3ccccc3nc21	none
COC(OC)c1ccnc(-c2ccc(OC(=O)c3ccccc3)cc2)n1	none
CCNC(=O)C1CCCN(C(=O)c2ccc3c(c2)CCO3)CC1 (stereo not drawn)	none (no result: EBV gp42 block, PABP FP inh, MEX-5 binding, eIF4H FP inh)
Cc1cccn2c(=O)c(C=O)c(N3CCN(c4ccc(F)cc4)CC3)nc12	PABP FP inh active, eIF4H FP inh 96
CC(C)NS(=O)(=O)c1ccc(CCC(=O)NCc2ccc3c(c2)OCO3)cc1	none
CCOC(=O)N1CCN(CC(=O)Nc2nccs2)CC1	none (no result: EBV gp42 block, PABP FP inh, MEX-5 binding, eIF4H FP inh)
O=C(Nc1ccc(N2CCCCC2)cc1)c1ccc([N+](=O)[O-])o1	PABP FP inh active, eIF4H FP inh 74 (no result: EBV gp42 block)
CCCC(=O)Nc1sc(C)c(C)c1C#N	none
N#Cc1cc2c(=O)n3ccccc3nc2n(-c2ccccc2Cl)c1=O	MEX-5 binding -26.7
CN1C=CC(=C[N+](=O)[O-])N(C)C1=O	none (no result: EBV gp42 block, PABP FP inh, MEX-5 binding, eIF4H FP inh)
CC(C)CC[n+]1ccccc1/C=C/c1ccc(N(C)C)cc1	PABP FP inh active, eIF4H FP inh inconclusive (no result: EBV gp42 block)
CC(=O)Oc1ccc(N2C(=O)C3C(C2=O)C(C(=O)c2ccc(Cl)cc2)N2CCCC32)cc1 (stereo not drawn)	none
C/C(=N\NC(=O)c1cc(-c2ccco2)nc2ccccc12)c1cccnc1	PABP FP inh active, eIF4H FP inh 81.7
CC1(C(=O)NS(=O)(=O)Cc2ccccc2C(F)(F)F)CCN1C(=O)Cc1ccccc1 (stereo not drawn)	none (no result: EBV gp42 block, PABP FP inh, MEX-5 binding, eIF4H FP inh)
O=C(NC(=S)Nc1ccc(S(=O)(=O)Nc2nccs2)cc1)c1ccccc1	PABP1 MLLE inh 39.0
COCC(C)n1c(SCC(=O)Nc2nccs2)nc2ccccc2c1=O (stereo not drawn)	PABP1 MLLE inh 44 (no result: EBV gp42 block, PABP FP inh, MEX-5 binding, eIF4H FP inh)
COc1ccc(NC(=O)c2ccco2)cc1N	PABP FP inh active, eIF4H FP inh 92.3
CC1=NNC(=O)C1CCC(=O)N/N=C/c1ccco1 (stereo not drawn)	none
CCN(CC)c1ccc(S(=O)(=O)N2CCOCC2)cc1NC(=O)COC(=O)C1=COCCO1	none (no result: EBV gp42 block, PABP FP inh, MEX-5 binding, eIF4H FP inh)
COc1ccc2cc(/C=C3\SC(=S)NC3=O)c(N3CCOCC3)nc2c1	MEX-5 binding -26.1
COc1cccc(NC(=S)N(CCCN2CCN(C)CC2)Cc2ccco2)c1	none
CC(C)N1CCCC(C)(C(=O)Nc2cccc(Oc3ccccc3)c2)C1 (stereo not drawn)	none (no result: EBV gp42 block, PABP FP inh, MEX-5 binding, eIF4H FP inh)
CCN(CC)CCCNC(=O)c1cc(Cl)c(NC(=O)C2=C(C)OCCS2)cc1OC	PABP FP inh active, eIF4H FP inh 93 (no result: EBV gp42 block)
CCCCn1c(SCC(=O)Nc2ccc(NC(C)=O)cc2)nc2ccccc2c1=O	none (no result: EBV gp42 block)
O=C(/C(=C(\[O-])c1ccccc1)[n+]1ccc2ccccc2c1)c1ccc(Cl)cc1	EBV gp42 block 67
C[C@H]1CN([C@@H](C)CO)C(=O)CCCn2cc(nn2)CO[C@@H]1CN(C)C(=O)Nc1cccc(F)c1	none (no result: EBV gp42 block, PABP FP inh, MEX-5 binding, eIF4H FP inh)
CCOc1ccc2c(c1)n([O-])c1c([n+]2=O)CCCC1	PABP1 MLLE inh 42.6
CC(O)(c1cccnc1)c1nc(-c2cccc(C(F)(F)F)c2)cs1 (stereo not drawn)	none (no result: EBV gp42 block, PABP FP inh, MEX-5 binding, eIF4H FP inh)
COc1cc(C(=O)NS(=O)(=O)c2ccccc2C)ccc1Cc1cn(C)c2ccc(NC(=O)OC3CCCC3)cc12	eIF4H FP inh 45 (no result: PABP1 MLLE inh)
CN(C)c1ccc2nc3ccc(=O)cc-3sc2c1	none (no result: EBV gp42 block, PABP FP inh, MEX-5 binding, eIF4H FP inh)
COC(=O)c1cc2c(-c3ccccc3)cc3ccccn3c-2c1C(=O)OC	EBV gp42 block 61, PABP FP inh active, eIF4H FP inh inconclusive
Cc1ccc(NC(=O)CCCN2C(=O)/C(=C/C=C/c3ccccc3)SC2=S)cc1	none
COc1ccc(CN2C(=O)C(CC(=O)NCC3CCCCC3)CC(C(=O)N(C(C)C)C(C)C)=C2C)cc1 (stereo not drawn)	none (no result: EBV gp42 block, PABP FP inh, MEX-5 binding, eIF4H FP inh)
O=C(NCc1cccc(Cl)c1)C1Cc2c(-c3ccccc3)ccnc2O1 (stereo not drawn)	none (no result: EBV gp42 block, PABP FP inh, MEX-5 binding, eIF4H FP inh)
CC1CCCCN1CC(=O)Nc1sccc1C#N (stereo not drawn)	PABP FP inh active, eIF4H FP inh 75
CCn1cc(/C=C(\NC(=O)c2ccccc2F)C(=O)N2CCN(C)CC2)c2ccccc21	none (no result: EBV gp42 block, PABP FP inh, MEX-5 binding, eIF4H FP inh)
Cc1[nH]c2ccccc2c1C(O)c1ccncc1 (stereo not drawn)	none
O=C(CCl)Nc1cccc2ncccc12	PABP FP inh active, eIF4H FP inh 104.2
Cc1c(Br)cc(C(=O)O)c(C)c1C	none
Cc1ccc(C=C2C(Cl)=C(Cl)C(Cl)=C2Cl)cc1	PABP FP inh active, eIF4H FP inh 102 (no result: PABP1 MLLE inh)
Oc1[nH]c2ccccc2c1N=Nc1ccc(F)cc1	MEX-5 binding -62, eIF4H FP inh inconclusive
O=C(NNC(=O)c1cccnc1)Nc1ccc([N+](=O)[O-])cc1	none
O=C(O)CCc1ccc(-c2cccs2)n1CCC(=O)O	PABP FP inh active, eIF4H FP inh 49
C=C(C)C(=O)Nc1cccc(C2=NOC3(C2)C[C@@H](C(N)=O)N(C(=O)/C=C/CC)C3)c1 (stereo partly drawn)	PABP FP inh active, eIF4H FP inh 84
COc1ccc(NC(=O)[C@@H]2O[C@H](CO)[C@H](O)[C@H](O)[C@H]2O)cc1F	none (no result: EBV gp42 block, PABP FP inh, MEX-5 binding, eIF4H FP inh)
